Data published in PubChem BioAssay AID504941 (Broad Institute, 2011).
Among all 1,200 compounds or so, about 170 (14%) were called active. The rule behind the calls is not given here. A selection follows. Entries with a potency or affinity are not part of this list.

Assay: E. coli Tat export inhibitors, dose response, cherry-pick, set 2, plate reader (AID 504941)
Conditions: E. coli Tat transport reporter; series mostly up to 38 µM; activity change, negative = inhibition: at the top concentration

Activity change, negative = inhibition, inactive:
CN(C(=O)COC(=O)c1cccc(S(=O)(=O)N2CCOCC2)c1)C1CCS(=O)(=O)C1 (stereo unspecified) 6.11%, CC(C)C(C(=O)NC1CCCC1)N(CC1CCCO1)C(=O)CNS(=O)(=O)c1ccccc1 (stereo unspecified) -0.216%, CCOc1nc(Nc2ccc(OC)c(Cl)c2)nc(OCC)n1 -7.13%, Cc1ccc(C)c(N2CCN(c3ccc4cc(S(=O)(=O)N5CCCCC5)ccc4n3)CC2)c1 10.4%, O=C(CCCc1nc2ccccc2s1)NC1CCOC1=O (stereo unspecified) -11.4%, Clc1ccccc1-c1ccc2ncnc(NCc3cccnc3)c2c1 7.13%, Cc1ccc(S(=O)(=O)Nc2ccnc(-c3cccnc3)n2)cc1 9.87%, CC1CC(OC(=O)C(O)c2ccccc2)CC(C)(C)N1C (stereo unspecified) -5.37%, CC1CCN(C(=O)c2ccc(S(=O)(=O)N3CCCC3)cc2)CC1 10.2%, CC1CCN(CC[C@H]2CCCN2S(=O)(=O)c2cccc(O)c2)CC1 8.51%, COc1ccc(/C=C/C(=O)OCc2cc(=O)n3c(n2)sc2ccccc23)cc1 -12%, CCN1CCN(C(=O)C(NS(=O)(=O)c2ccc3nc(C)sc3c2)C(C)C)CC1 (stereo unspecified) -20.5%, O=C(CCNC(=O)c1ccc([N+](=O)[O-])cc1)Nc1cccc(S(=O)(=O)N2CCCCCC2)c1 -10.6%, O=C(NCCc1ccccc1)c1ccc2c(c1)OCCCO2 -10.6%, O=C(CN1CCN(c2ccc(O)cc2)CC1)Nc1ccc2c(c1)OCCO2 21.3%, Cc1cc(Cl)c(S(=O)(=O)NC(C(=O)O)C(C)C)cc1OCC(=O)NC1CCCCC1 (stereo unspecified) -0.619%, C[C@@H]1CN(c2c(F)c(F)c3c(=O)c(C(=O)O)cn(C4CC4)c3c2F)C[C@H](C)N1 303%, Nc1nc(=O)n(C2CC(O)C(CO)O2)cc1F (stereo unspecified) 181%, CCNC(=S)NCCN1CCOCC1 7.35%, CCCc1cc(=O)[nH]c2nnc(SCC(=O)Nc3ccc4c(c3)OCCO4)n12 1.25%, O=C(Nc1ccc2c(c1)OCCO2)c1ccc(Cl)c(S(=O)(=O)N2CCCCC2)c1 6.22%, C=CCN(CC=C)S(=O)(=O)c1ccc(NC(=S)NC(=O)C2CC2)cc1 -41.6%, COc1ccc(-c2cc(C(=O)Oc3ccc([N+](=O)[O-])cc3)c3ccccc3n2)cc1 30.5%, COc1ccc(-c2cc(C)no2)cc1S(=O)(=O)NCCCN1CCCCCC1 9.9%, CCOc1ccc2[nH]c(C)c(CN3CCCCC3)c(=O)c2c1 17.6%, Cc1cc(-n2c(C)cc(C(=O)COc3cccnc3[N+](=O)[O-])c2C)no1 0.514%, O=C(N1CCCC1)C12CC3CC(C1)CC(C(=O)N1CCCC1)(C3)C2 4.29%, C/C(=N\NC(=O)c1cccc(O)c1)c1cccc(NC(=O)c2ccc(F)cc2)c1 7.5%, COc1cc(C(=O)NCCOC(=O)c2cccc(N(C)C)c2)cc(OC)c1OC -12.9%, Cc1cc(C)cc(-n2c(C)cc(/C=C3\C(=N)N4N=C(CC(C)C)SC4=NC3=O)c2C)c1 7.24%, COc1ccc(NS(=O)(=O)c2ccc(NC(=O)Cc3cccs3)cc2)cc1 12.2%, O=S(=O)(N1CCCCC1)N1CCN(c2ccccc2F)CC1 -1.04%, CCOC(=O)C(C(=O)Nc1ccc(C)cc1)C1CCCCC1 (stereo unspecified) 17.6%, Cc1ccccc1NC1=NC(=S)N(c2ccccc2)C12CCOC(C)(C)C2 (stereo unspecified) -0.879%, CC(CN1CCOCC1)(NS(=O)(=O)c1ccccc1)c1ccccc1 (stereo unspecified) -6.65%, CC(C)OC(=O)c1c(NC(=O)c2ccco2)sc2c1CCCC2 -6.21%, O=C(O)CCC(=O)Nc1sc2c(c1C(=O)Nc1cccc3ccccc13)CCCCC2 -7.8%, CCOC(=O)CC(=O)Nc1ccccc1C(=O)O -1.16%, CCCCNC(=O)CCCn1c(=O)[nH]c2ccc(Br)cc2c1=O -10.4%, O=C1OCc2ccc(NC(=O)C3CC3)cc21 -7.47%, OCCN1CCN(C(=S)Nc2ccc(Oc3ccccc3)cc2)CC1 -21.3%, Cc1ccc(CC(=O)NCCS(=O)c2ccc(Cl)cc2)cc1 (stereo unspecified) 12.3%, Cc1ccc(CS(=O)(=O)CCC(=O)NCCCN2CCCC2)cc1 2.96%, O=C(CN1C(=O)NC2(CCCCC2)C1=O)NCc1cccs1 22.5%, COCn1c(-c2cccc(Br)c2)nc2ccccc21 21.4%, CSc1ccccc1OCc1cc(C(=O)N(C)Cc2c(C)n[nH]c2C)no1 12.3%, COc1cc(Cl)ccc1OCc1cc(C(=O)NCC(C)(C)N2CCOCC2)no1 -6.94%, NS(=O)(=O)c1ccc(NC(=O)CSc2nnc(-c3ccc(O)cc3)o2)cc1 8.57%, O=C(CSc1nnc(-c2cccnc2)o1)Nc1ccc(Cl)cc1 12.1%, CC(=O)N1Cc2cc([N+](=O)[O-])ccc2Oc2ccccc21 12.2%, CC(=O)NC(Cc1cnc[nH]1)C(=O)O (stereo unspecified) 6.77%, CCCN(C(=O)Cn1c(C(F)(F)F)nc2ccccc21)C1CCS(=O)(=O)C1 (stereo unspecified) 8.26%, O=C(NCc1ccccc1)c1ccc(F)c(F)c1 7.16%, O=C(NCc1ccccc1)c1ccc(Br)o1 -13.9%, Cc1ccc(OCCNC(=O)c2cc(-n3cnnc3)ccc2Cl)cc1C -6.14%, C[C@@H]1O[C@@H](Oc2c(-c3ccc(O)c(O)c3)oc3cc(O)cc(O)c3c2=O)[C@H](O)[C@H](O)[C@H]1O 12.2%, COc1ccc(Cl)cc1NC(=S)NCc1cccnc1 22.5%, CC(C)N1CCc2c(sc(NC(=O)c3ccc(S(=O)(=O)N4CCc5ccccc54)cc3)c2C(N)=O)C1 34.7%, CC(NC(=O)c1ccc([N+](=O)[O-])o1)C12CC3CC(CC(C3)C1)C2 (stereo unspecified) 15.2%, COc1ccccc1N1CCN(C(=O)c2cc3c(=O)n4ccccc4nc3s2)CC1 11%, Cc1ccc(NC(=O)CSc2nccn2C)cc1F 17%, CCCNC(=O)c1cc(C)no1 6.59%, COc1ccc(S(=O)(=O)N2CCC(C(=O)NCc3cccnc3)CC2)cc1OC 2.11%, COc1ccc(NC(=O)Cn2ncc(Cl)c(Cl)c2=O)cc1S(=O)(=O)N1CCOCC1 2.91%, O=c1[nH]c2ccc(S(=O)(=O)N3CCCCC3)cc2s1 17%, CN(C)C(=S)Nc1ccc2ccccc2c1 -3.63%, O=C(Cn1cc(C(F)(F)F)ccc1=O)OCC(=O)c1ccc[nH]1 11.2%, Cc1c(Cl)cccc1NC(=O)C1NC(=O)CC1c1ccccc1 (stereo unspecified) -18%, COc1ccc(/C(C)=N/NC(=O)CNC(=O)c2ccncc2)c(OC)c1 -12.5%, COC(=O)CSc1ccc(C#N)c(SCC(=O)OC)c1 -25.3%, CCC1Oc2nc(SC)nnc2-c2ccccc2N1C(=O)c1ccccc1 (stereo unspecified) 4.65%, CCC(CC)C(=O)Nc1nnc(S(=O)(=O)N2CCCCCC2)s1 -1.1%, CCOC(=O)c1cc(C)sc1NC(=O)C(c1ccccc1)c1ccccc1 -30.7%, CCOc1ccc(NC(=O)CN2C(=O)/C(=C3\SC(=S)N(C4CCS(=O)(=O)C4)C3=O)c3ccccc32)cc1 (stereo unspecified) 8.88%, Cc1cc(C)c(NS(=O)(=O)c2ccc3c(c2)NC(=O)CCS3)c(C)c1 -14.1%, O=C(COC(=O)/C=C/c1ccc(F)cc1)Nc1nnc(-c2ccccc2)o1 34.7%, Cc1cc(C(=O)CSc2nnc(-c3ccc4c(c3)OCO4)o2)c(C)n1-c1ccc(F)cc1 3.43%, O=C(Cn1cc([N+](=O)[O-])cn1)N1CCN(c2ccccc2)CC1 11.2%, COC(=O)C1C(O)C(C)C(O)C(C)(O)/C=C\C=C(/C)C(=O)Nc2c(C)c(OC(C)=O)c3c(c2O)C(=O)C(C)=C2OCOC(=C23)/C(C)=C/C(C)(O)C(O)C(C)C1O (stereo unspecified) -24.2%, COc1ccc(S(=O)(=O)N2CCC(C(=O)N3CCN(C)CC3)CC2)cc1Cl -4.18%, COc1ccc(OC)c(S(=O)(=O)N2CCC(C(=O)NC3CC3)CC2)c1 19.3%, CCOc1ccc(NC(=O)CNC(=O)Cc2ccccc2)cc1 4.14%, COC(=O)c1ccc(CNC(=O)C2CCC(=O)N(Cc3ccccn3)C2)cc1 (stereo unspecified) -28.2%, CNC1=CC(=O)CC(c2ccccc2)C1 (stereo unspecified) 12.6%, CCCCCn1c(CNC(=O)c2cccs2)nc2ccccc21 -1.52%, O=C(Nc1c2c(nn1-c1ccccc1)CS(=O)(=O)C2)c1cccs1 -5.38%, Cc1cccnc1NC(=O)c1cccc(S(=O)(=O)N2CCCc3ccccc32)c1 -14%, O=C(COC(=O)c1cccc(S(=O)(=O)N2CCc3ccccc32)c1)Nc1ncc(C(F)(F)F)cc1Cl 14.6%, Cc1nc(NC(=O)/C=C/c2ccccc2)sc1C(=O)N(C)C 0.771%, CC(NC(=O)CSc1nc2sc3c(c2c(=O)n1-c1ccccc1)CCCC3)c1ccccc1 (stereo unspecified) 6.92%, CCn1c(C)cc(/C=C2/NC(=O)N(Cc3ccccc3F)C2=O)c1C 10.6%, O=C(COc1ccc2c3c(c(=O)oc2c1)CCCC3)NCC(O)c1ccccc1 (stereo unspecified) 4.93%, O=C(COc1ccc2c3c(c(=O)oc2c1)CCCC3)NCCCn1ccnc1 16.2%, c1ccc(-n2c(SCC3CCCCO3)nnc2-c2cccs2)cc1 (stereo unspecified) -12.4%, Cc1noc(C)c1COc1ccccc1C(=O)NC1CCC(C)CC1 (stereo unspecified) -7.29%, CCN(CC)CC(=O)N(CC(=O)Nc1c(C)cc(C)cc1C)C1CCCCC1 -9.21%, O=[N+]([O-])c1ccc(O)c(/C=N/Nc2nc3ccccc3[nH]2)c1 -11.5%, O=c1oc(-c2ccccc2)nc2sc3c(c12)CCCC3 -12.9%, O=C(O)CCCc1nc(-c2ccc(Cl)cc2)no1 -8.66%, COc1ccc(OCc2nnc(SCC(=O)N3C(C)CCCC3C)o2)cc1 (stereo unspecified) 13.9%, c1ccc(C2NCCc3ccccc32)cc1 (stereo unspecified) 39.2%, Nc1nnc(-c2cn(-c3ccccc3)nc2-c2ccc(Cl)cc2)o1 -4.94%, CSc1ncccc1C(=O)OCC(=O)N(C)c1c(N)n(Cc2ccccc2)c(=O)[nH]c1=O 33.1%, O=C(COC(=O)C12CC3CC(CC(Br)(C3)C1)C2)Nc1cccnc1Cl 7.63%, O=C(OCC(=O)N1CCCC1=O)c1cccc(S(=O)(=O)N2CCOCC2)c1 17%, COc1ccc(NC(=O)CC2(CC(=O)O)CCCC2)cn1 1.15%
